Source: PubChem BioAssay AID1159580 (chemical genetic matrix, 2015)
Where “and” joins values, the source holds several entries; their conditions need not be identical. Identical values can stand only once. The whole screen tested about 5,500 compounds, of which about 2,000 (36%) were called active. Not shown: some 18% with an inconclusive outcome. Rule as the data show it: active = normalized growth mostly below about 0.91 (no sharp cut-off); inconclusive = no clear call, values can overlap the other calls; inactive = mostly above about 0.92. This is one part of the list.

Experiment: chemical genetic growth profiling, strain panel (AID 1159580);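 also: tested at 20 µM; growth read once vehicle control cultures reached saturation at 30 °C; 1 = growth at the plate median or of vehicle wells; lower values mean less growth of the strain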
Conditions: S. cerevisiae deletion strains, growth OD

Measured: normalized growth

CN(C)CCCN1c2ccccc2CCc2ccccc21
inactive: locus YAL013W, strain DEP1, hits give low values 1.01 and 0.974 | locus YAL021C, strain ccr4, hits give low values 0.965 | locus YAL026C, strain drs2, hits give low values 1 | locus YAL030W, strain snc1, hits give low values 1 | locus YAL040C, strain CLN3, hits give low values 1.05 | locus YBL061C, strain skt5, hits give low values 1 | locus YBR009C, strain hhf1, hits give low values 0.995 | locus YBR021W, strain FUR4, hits give low values 0.997 | locus YBR023C, strain chs3, hits give low values 1 | locus YBR171W, strain sec66, hits give low values 1.01 | locus YBR229C, strain ROT2, hits give low values 1 | locus YBR231C, strain swc5, hits give low values 1 | locus YBR279W, strain paf1, hits give low values 1 | locus YCL011C, strain gbp2, hits give low values 1.01 | locus YCL016C, strain dcc1, hits give low values 0.994 | locus YCL029C, strain bik1, hits give low values 1 | locus YCL061C, strain MRC1 (second series), hits give low values 1 | locus YCL061C, strain MRC1, hits give low values 0.997 | locus YCL069W, strain vba3, hits give low values 1 | locus YCR088W, strain abp1, hits give low values 1.01 | locus YDL005C, strain med2, hits give low values 1.01 | locus YDL035C, strain GPR1, hits give low values 1.03 | locus YDL040C, strain nat1, hits give low values 1 | locus YDL074C, strain BRE1, hits give low values 1.02 | locus YDL101C, strain DUN1, hits give low values 1.03 | locus YDL134C, strain PPH21, hits give low values 1.03 | locus YDL185W, strain tfp1, hits give low values 0.993 | locus YDL192W, strain arf1, hits give low values 0.992 | locus YDR001C, strain nth1, hits give low values 1.01 | locus YDR069C, strain doa4, hits give low values 0.994 | locus YDR101C, strain arx1, hits give low values 0.998 | locus YDR137W, strain rgp1, hits give low values 1.1 | locus YDR150W, strain NUM1, hits give low values 1.01 | locus YDR159W, strain sac3, hits give low values 1 | locus YDR162C, strain NBP2, hits give low values 1.01 | locus YDR195W, strain ref2 1.02 | locus YDR297W, strain sur2, hits give low values 0.996 | locus YDR318W, strain mcm21, hits give low values 0.994 | locus YDR334W, strain swr1, hits give low values 1.01 | locus YDR335W, strain msn5, hits give low values 1.01 | locus YDR363W, strain ESC2, hits give low values 0.964 | locus YDR388W, hits give low values 0.995 | locus YDR392W, strain spt3, hits give low values 1.01 | locus YDR502C, strain sam2, hits give low values 0.993 | locus YEL003W, strain gim4, hits give low values 1 | locus YEL037C, strain rad23, hits give low values 1 | locus YEL061C, strain CIN8 (second series), hits give low values 1.03 | locus YEL061C, strain CIN8, hits give low values 1.01 | locus YER002W, strain NOP16, hits give low values 1.01 | locus YER015W, strain faa2, hits give low values 0.993 | locus YER016W, strain bim1, hits give low values 1.01 | locus YER110C, hits give low values 0.988 | locus YER111C, strain swi4, hits give low values 0.99 | locus YER155C, strain BEM2 (second series), hits give low values 0.975 | locus YER155C, strain BEM2, hits give low values 1 | locus YER167W, strain BCK2, hits give low values 1.01 | locus YFR010W, strain ubp6, hits give low values 1.01 | locus YGL078C, strain dbp3, hits give low values 0.972 | locus YGL086W, strain mad1, hits give low values 1.01 | locus YGL167C, strain pmr1, hits give low values 1.01 | locus YGL173C, strain kem1, hits give low values 0.991 | locus YGL227W, strain vid30, hits give low values 1 | locus YGL240W, strain doc1, hits give low values 1 | locus YGL248W, strain PDE1, hits give low values 1.01 | locus YGL253W, strain hxk2, hits give low values 1.02 | locus YGR078C, strain PAC10, hits give low values 1 and 0.981 | locus YGR135W, strain pre9, hits give low values 0.958 | locus YGR229C, strain SMI1, hits give low values 1 and 0.978 | locus YGR252W, strain gcn5, hits give low values 0.942 | locus YHR013C, strain ard1, hits give low values 0.947 | locus YHR027C, strain rpn1, hits give low values 1.01 | locus YHR030C, strain SLT2, hits give low values 1 and 0.993 | locus YHR079C, strain IRE1 (second series), hits give low values 0.989 | locus YHR079C, strain IRE1, hits give low values 1.01 | locus YHR094C, strain hxt1, hits give low values 0.978 | locus YHR129C, strain ARP1, hits give low values 1.01 | locus YHR142W, strain chs7, hits give low values 1.02 | locus YHR200W, strain rpn10, hits give low values 1 | locus YIL066C, strain RNR3, hits give low values 1.01 | locus YIL073C, strain SPO22, hits give low values 1 | locus YIL125W, strain kgd1, hits give low values 0.995 | locus YIR030C, strain dcg1, hits give low values 0.984 | locus YJL092W, strain hpr5, hits give low values 1.01 | locus YJL095W, strain BCK1 (second series), hits give low values 0.996 | locus YJL095W, strain BCK1, hits give low values 0.997 and 0.998 | locus YJL115W, strain asf1, hits give low values 1.01 | locus YJL129C, strain trk1, hits give low values 0.995 | locus YJL134W, strain LCB3, hits give low values 1.01 | locus YJL154C, strain vps35, hits give low values 1.02 | locus YJL164C, strain tpk1, hits give low values 1 | locus YJL166W, strain qcr8, hits give low values 1.02 | locus YJL168C, strain set2, hits give low values 0.984 | locus YJL187C, strain SWE1 (second series), hits give low values 1.01 | locus YJR043C, strain POL32, hits give low values 1.03 | locus YJR066W, strain TOR1, hits give low values 0.923
